HCV inh: qHTS Assay for Inhibitors of Hepatitis C Virus (HCV). Huh7.5.1 HCVcc-Cre infection, luciferase reporter, 44 h. Potency, µM (highest dose often 41.8 µM), inactives show top-dose activity change, negative = inhibition, most hits filed as inhibitors. 3.4% of 340,000 active; note: potency is the fitted concentration of half-maximal effect; % is set by controls: 0 for no effect and ±100 for the full control effect
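Seed cells (1,000/well) for 4 h; treat with compound and infect with HCVcc-Cre, moi about 0.5. Incubate 44 h, then detect luciferase activity.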
CHX counter: Cycloheximide Counterscreen for Small Molecule Inhibitors of Shiga Toxin | cell reporter, cycloheximide protein synthesis inhibition counterscreen | max response, % | 12% of 300,000 active; in the data active = max response mostly above about 13%, no sharp cut-off; inactive = mostly below about 14%; note: read at 38.3 µM for the half of the compounds with a filed dose; 0% is about no effect
Pf growth 48h: Primary qHTS for delayed death inhibitors of the malarial parasite plastid, 48 hour incubation. 5.9% of 310,000 active. AID 504832, 2011. Potency, µM (doses to about 28.7 µM), for the others: at the top dose activity change, negative = inhibition, actives largely listed as inhibitors. P. falciparum luciferase growth in erythrocytes, 48 h; note: potency is the fitted concentration of half-maximal effect; % is set by controls: 0 for no effect and ±100 for the full control effect
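Erythrocytes infected with P. falciparum carrying an integrated firefly luciferase reporter (2% hematocrit, 0.1% parasitemia final) were exposed to compounds in RPMI 1640 with 0.5% Albumax at 37 C, 5% CO2. Growth inhibition was scored as reduced luminescence.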
Shiga toxin inh: A qHTS for Small Molecule Inhibitors of Shiga Toxin; AID 2315, 2010; Vero cells, Shiga toxin protein synthesis inhibition reporter; inhibition, % at 38.7 µM; 9.2% of 290,000 active; in the data active = inhibition mostly above about 28%, no sharp cut-off; inactive = mostly below about 43%; note: 0% is about no effect
HCMV inh: qHTS Assay for inhibitors of the human cytomegalovirus (HCMV); HFF cells, HCMV-luciferase reporter, 72 h; stronger effect = lower value; activity change, negative = inhibition, % at 57.5 µM; AID 1259415, 2018; 4.5% of 410,000 active; in the data active = activity change below about -60%; inconclusive = no clear call, values can overlap the other calls; inactive = above about -39%; note: % is set by controls: 0 for no effect and ±100 for the full control effect
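Inhibition of viral replication was scored as loss of reporter luminescence in HFFs infected with HCMV-luciferase (MOI 1 PFU/cell) for 72 h; compounds tested at 2 doses, normalized to buffer and Salinomycin controls.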
Pf growth 96h: Primary qHTS for delayed death inhibitors of the malarial parasite plastid, 96 hour incubation. 6.9% of 320,000 active. Potency, µM (top dose mostly 28.7 µM), for the others: at the highest dose activity change, negative = inhibition, usual class: inhibitors. P. falciparum luciferase reporter growth, 96 h; note: potency is the fitted concentration of half-maximal effect; % is set by controls: 0 for no effect and ±100 for the full control effect
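P. falciparum expressing integrated firefly luciferase grown in erythrocytes (2% hematocrit, 0.05% parasitemia final) with compounds for 96 hours at 37 C, 5% CO2. Growth inhibition read as loss of luminescence after adding luciferase detection reagent.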
* hit, by the source's call; ? = inconclusive; · = no result given; + = active, no number. The list is not random: actives were taken first. Their share in the collection is about 21%. Unless noted, calls come from the whole dose curve; as a rule, active = well fitted inhibition curve with a large enough effect; inconclusive = small, poorly fitted or top-dose-only effect, or another doubt; inactive = no such curve, though single readings can be large or run the other way.

SMILES	HCV inh	CHX counter	Pf growth 48h	Shiga toxin inh	HCMV inh	Pf growth 96h
Cc1ccc(S(=O)(=O)c2nnn3c2nc(N2CCOCC2)c2ccccc23)cc1	11µM*	-4	-22%	-9	9	33%
O=C(CCCN1C(=O)/C(=C\c2cccs2)SC1=S)Nc1ccc(O)cc1C(=O)O	12%	-8	5%	-12	-37	?
O=C(COC(=O)CNC(=O)C1CCCCC1)Nc1ccccc1OC(F)F	-17%	·	·	·	-6	·
O=C(NCc1cccc(Cl)c1)N1CCN(S(=O)(=O)c2ccccc2F)CC1	-2%	-3	3%	6	13	-17%
Cc1ccc(-c2nnc(SCC(=O)Nc3ccccc3F)o2)cc1	-9%	16*	·	-3	-95*	?
NNC(=O)C(=O)Nc1ccc(O)cc1	13%	23*	0%	71	0	37%
COc1ccc(NS(=O)(=O)c2cccc(C(=O)NCC3(N4CCOCC4)CCCCC3)c2)cc1	1%	0	?	-26	-67*	?
O=c1cc(-c2ccccc2)[nH]c2ccc(F)cc12	-10%	16	0.59µM*	17	-62*	1.5µM*
Cc1ccc(S(=O)(=O)N2CCCC2c2cccnc2)cc1 (stereo not given)	12%	5	?	-3	51	3%
CCOc1ccccc1NC(=O)COc1cccnc1[N+](=O)[O-]	?	·	·	·	11	·
O=C(NCc1ccccn1)Nc1ccc(F)cc1F	9%	9	51%	8	-3	57%
C/C(=N\NC(=O)c1c(Cl)cnn1C)c1cccc(NC(=O)C(C)C)c1	1%	1	1%	-5	-28	-21%
Nc1nc(SCC(=O)Nc2ccc(Cl)c(S(=O)(=O)N3CCOCC3)c2)n[nH]1	1%	-3	?	-4	34	?
CCN1C(=O)[C@@H]2[C@@H](c3ccc(-c4ccc(Cl)c(Cl)c4)c(OC)c3)N3CCCC[C@@]3(C(=O)OC)[C@@H]2C1=O	?	·	2.6µM*	·	-6	?
CNC(=O)OC(C)CNS(=O)(=O)c1ccc(C)cc1 (stereo not given)	5%	-2	11%	2	-3	12µM*
O=S(=O)(c1ccc2[nH]ccc2c1)N1CCCCCC1	18%	1	-1%	5	?	33%
O=C1CC(Cc2ccccc2)C(=O)N1Cc1ccco1 (stereo not given)	19%	0	?	4	·	12µM*
CCCCC1C2=C(CC(C)(C)CC2=O)OC2=C1C(=O)CC(C)(C)C2	-19%	-3	?	-25	-29	12µM*
CCOc1ccc(C2c3[nH]c4ccccc4c3CCN2CCCn2cccn2)cc1 (stereo not given)	?	-2	?	12	20	?
C[C@H]1[C@@H](OC(=O)CCC(=O)O)OC2OC3(C)CC[C@H]4[C@H](C)CC[C@@H]1[C@@]24OO3 (stereo not given in full)	·	·	0.0019µM*	·	·	0.0013µM*
CC/C(=N\NC(=O)c1ccccc1Cl)c1c(O)n(C2CCCCC2)c(=O)[nH]c1=O	8%	14*	11%	12	-2	?
Cc1cc(C)c2nc(C(F)(F)F)c(C#N)c(N)c2c1	-26%	-6	·	-21	?	44%
Cc1ccc(N(C(=O)CS(=O)CC(=O)Nc2ccc(F)cc2)C(C)C(=O)NC(C)(C)C)cc1 (stereo not given)	-5%	10	-6%	2	-32	-9%
CCc1nnc(NC(=O)CSc2ncc(-c3ccccc3)n2C)s1	-5%	54*	65%	102*	1	25%
Cc1cc(O)c(CN2CC=C(c3ccccc3)CC2)cc1C(C)C	-4%	-2	0.29µM*	-5	-1	0.26µM*
SMILES	HCV inh	CHX counter	Pf growth 48h	Shiga toxin inh	HCMV inh	Pf growth 96h
Cn1cccc1CC(=O)N/N=C\c1cccs1	8%	9	-17%	16	-26	?
COC(=O)CNc1cccc(C(F)(F)F)c1	20%	-1	15%	2	-5	6%
COc1cc(NC(=O)CCc2ccccc2)nc(OC)n1	?	35*	18%	48*	66	1%
O=C(NC1=NCCS1)C12CC3CC(C1)CC(C(=O)NC1=NCCS1)(C3)C2	?	1	-17%	-4	-32	-9%
Cc1cccc(N(CC(=O)NCc2ccc3c(c2)OCO3)C(=O)CCC(=O)Nc2ccccn2)c1	-13%	-3	13µM*	0	-7	161%
O=C(/C=C/c1cccs1)Nc1nncs1	-9%	34*	47%	54*	0	98%
CCOc1ccccc1NC(=O)CSC1=NN2CCCC(=O)N=C2S1	-25%	1	-29%	-5	-80*	34%
COc1cc(NC(=O)CCCc2nnc3n(CC(C)C)c(=O)c4sccc4n23)cc(OC)c1	·	·	·	·	-36	·
CCN(CC)c1ccc(/C=N/NS(=O)(=O)c2ccc(C)c([N+](=O)[O-])c2)cc1	-3%	3	4%	-2	29	3%
CC(=O)Nc1nonc1-c1nnc(SCC(=O)Nc2ccc(F)cc2F)n1-c1ccccc1	·	·	·	·	-6	·
CC(=NC(C)C)C1=C(O)CCC1=O	6%	2	45%	2	?	78%
O=C(c1cc(COc2ccc(F)cc2Cl)on1)N1CCC(c2ccncc2)CC1	13µM*	10	-30%	22	-67*	-1%
O=C(OCC(=O)N1CCCCC1)c1cccs1	9%	·	·	·	3	·
O=C(Nc1ccccn1)c1ccc([N+](=O)[O-])cc1Cl	-2%	16*	41%	35	25	71%
N/C(=N\O)c1cn(Cc2ccccc2Cl)c2ccccc12	-19%	-2	·	-5	-71*	-8%
O=C(Nc1cccc(O)c1)c1cc(-c2ccccc2Cl)on1	0%	6	0%	-12	-24	0%
O=C(CCn1cccn1)N1CCCC(Nc2ccc(F)c(F)c2)C1 (stereo not given)	·	·	·	·	22	·
COc1ccc(Nc2nccc3c2cc(-c2cccc(C(F)(F)F)c2)n3C)c(OC)c1	·	·	·	·	15	·
CC(=O)c1cccc(NC(=O)CCCCCn2nnc3ccccc3c2=O)c1	-13%	6	6.6µM*	3	14	3.3µM*

Source: PubChem (National Center for Advancing Translational Sciences (NCATS))
